Our source for the inhibition values is PubChem BioAssay.

A number with no mark means an inactive call. Active and inactive are the calls of the source. Cut-off read from the data, not from the text of the source: active = inhibition above about 42%; inactive = the rest.

Chain of Nuclear receptor subfamily 5 group A member 2 (Homo sapiens) (O00482 whole entry, looked up): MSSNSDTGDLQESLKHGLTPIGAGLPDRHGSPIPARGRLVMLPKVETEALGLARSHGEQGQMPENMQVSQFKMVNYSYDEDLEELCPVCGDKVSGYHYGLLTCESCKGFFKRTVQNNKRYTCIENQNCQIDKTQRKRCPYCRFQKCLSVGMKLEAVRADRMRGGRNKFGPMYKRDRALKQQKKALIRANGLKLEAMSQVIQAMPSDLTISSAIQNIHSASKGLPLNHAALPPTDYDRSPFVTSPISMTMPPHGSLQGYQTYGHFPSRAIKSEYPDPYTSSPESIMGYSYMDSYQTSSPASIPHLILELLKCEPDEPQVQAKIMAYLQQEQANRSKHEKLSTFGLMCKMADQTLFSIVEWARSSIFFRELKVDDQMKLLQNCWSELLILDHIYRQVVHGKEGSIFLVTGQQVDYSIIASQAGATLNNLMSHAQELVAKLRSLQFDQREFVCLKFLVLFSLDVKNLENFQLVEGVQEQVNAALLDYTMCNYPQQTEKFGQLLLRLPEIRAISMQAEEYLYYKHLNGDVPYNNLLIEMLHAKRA

This assay concerns the target Nuclear receptor subfamily 5 group A member 2 (Homo sapiens) (UniProt O00482). Briefly: LRH-1 (NR5A2) inverse agonists, retest, confirmation, cell-based, luminescence (AID 651613).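 Note: HEK293T cells co-transfected with LRH-1 and StAR promoter luciferase reporter; 0% = vehicle wells and 100% = parental cells lacking receptor.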 The following applies: cell-based LRH-1 luciferase reporter, inverse agonism; at 3.6 µM; hits give high values. Background: A reporter such as luciferase makes a cellular process visible.
For the compound `CO/N=C\C(=N\Nc1ccc(OC)cc1)C(=O)c1ccccc1`, the inhibition (as a rule, the drop in the measured response relative to a control, in per cent) is 49.5% (active). Turning to `O=C(N/N=C/c1cc2c3c(c1O)CCCN3CCC2)c1ccccc1O`, the inhibition is 103% (active). The result for `S=C(Nc1cccnc1)Nc1cccc2cnccc12` reads 17.3%; that for `CCCc1cc(=O)oc2cc(OCC(=O)NC3CC(C)(C)NC(C)(C)C3)ccc12`, 53% (active). For `CCOc1ccc(NC(=O)COC(=O)COc2cccc3c2OC(C)(C)C3)cc1`, the inhibition is 61.5% (active). For `Cc1ccc(-c2csc(NC(=O)c3ccc([N+](=O)[O-])o3)n2)cc1` the value was 57.5% (active); for `COc1cc2c(cc1OC)-c1c(OC)c(OC)cc3ccnc(c13)C2=O`, 68.4% (active); for `C/C(=N\NC(N)=S)C1(C)CCCCC1`, 57.1% (active). The result for `COc1ccc(-c2sc(C(=O)c3ccc(Cl)cc3Cl)cc2CC(=O)O)cc1` reads 42.2% (active); that for `COc1cc(-c2cc(C(=O)Nc3ccncc3)c3ccccc3n2)cc(OC)c1OC`, 40.9%; that for `COc1ccc2c(c1)/C(=C/c1cc(OC)c(OC)c(OC)c1)C(=O)N2`, 51% (active). As for `CCOC(=O)CCCc1ccc(/C(C)=N/NC(N)=S)cc1`, the inhibition was 62.4% (active). The result for `O=C(NCc1cccc(C(F)(F)F)c1)c1cccc(Cl)c1Cl` reads 46.9% (active).

Consider `CCOc1ccccc1C(=O)Nc1cc2c(cc1N1CCCC1)n(CC)c(=O)n2CC`, for which the inhibition was 48.8% (active). For `Cc1nn(Cc2ccc(Cl)cc2)c(C)c1NC(=O)c1ccc([N+](=O)[O-])cc1` the value was 55.9% (active); for `CCOc1ccc(NC(=O)Cn2nc(-c3ccccc3Cl)n(CC)c2=S)cc1`, 60.4% (active). For `Cc1ccc(-c2nn3c(C)nnc3s2)cc1NC(=O)c1cccs1` the value was 67.5% (active); for `S=C(NCCc1ccccc1)Nc1cccc2cnccc12`, 45.1% (active). For `O=C(CC1C(=O)NCCN1C(=S)Nc1ccccc1)Nc1ccc2c(c1)OCCO2` (centres undefined) the value was 53.8% (active). For `CC(=NNC(=S)N1CCN(c2ccccn2)CC1)c1nccs1`, the inhibition was 91.2% (active). For `O=[N+]([O-])c1ccc(N2CCN(S(=O)(=O)c3ccccc3)CC2)cc1NCc1cccnc1` the value was 61% (active). For `CC(=O)Nc1cc(-c2cccc(F)c2)cn2c(-c3ccc(S(C)(=O)=O)cc3)cnc12` the value was 50.2% (active); for `CCCc1cc(=O)oc2cc(OCC(=O)NCCc3ccc(S(N)(=O)=O)cc3)ccc12`, 50.9% (active).

For the compound `COc1ccc(NC(=O)CSc2nc(O)cc(=O)n2-c2ccccc2OC)cc1`, the inhibition is 47.5% (active).
